Compounds without any hit were thinned out: in the full panel of roughly 83,000, 20% have a hit.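 Growth was measured after 48 h exposure to one concentration of compound in 96-well plates. Values under 10 count as active.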 Activity calls are given as the source filed them.

In the test the test system is MOLT-4 leukemia. The experiment in a line: NCI-60 one-dose screen, 48 h (100 = growth as untreated, 0 = no growth, -100 = all killed). The note with it: 10 µM unless noted. The procedure:
Growth inhibition of the MOLT-4 human tumor cell line is measured as a screen for anti-cancer activity. Cells are grown in 96 well plates and exposed to the test compound for 48 hours. Compounds are tested at a single concentration, which is 10^-5 M for most compounds. The reported endpoint is percent growth (GI% or GIPRCNT), where numbers from 0 - 100% represent growth inhibition, and numbers from -100% - 0 represent cell death. For example, a value of 40 represents 60% growth inhibition. A value of 0 means no net growth occurred over the course of the experiment. A value of -40 indicates 40% of cells at the beginning of the experiment died by the end of the experiment. A value of -100 means all cells are dead at the end of the experiment.
NCI-60 Human Tumor Cell Lines Screen was performed using the standard one-dose NCI protocol, which is described in more detail at https://dtp.cancer.gov/discovery_development/nci-60/default.htm.
Compounds with GIPRCNT values below 10 were considered active. Activity score was based on GIPRCNT using the following formula: […]
Score is 0 for GIPRCNT values of 100 or above, 50 for GIPRCNT values of 0, and 100 for GIPRCNT values of -100.
Consider `COc1cc(-c2nn(C(C)(C)C)cc2-c2ccnc(NCCCNS(=O)(=O)c3ccc(Cl)cc3)n2)ccc1Cl`, for which the growth is 31% (inactive). In the case of `CCCC(=O)NC(c1cccnc1)c1cc(C(C)(C)C)c2cccnc2c1O` (stereo not given), the growth was 14.2% (inactive). As for `O=C(O)c1ccc(-n2cc(CNc3cc(F)c(F)c(F)c3)c(-c3cccc(F)c3)n2)cc1`, the growth is 79.8% (inactive). With `Clc1ccc(N/N=c2/oc3ccccc3cc2-c2cc3ccccc3[nH]2)cc1` the figure was 69.6% (inactive); with `CCOc1ccccc1NC1=C(Cl)C(=O)c2nc(C)ccc2C1=O`, -24.9% (active); with `COc1ccc(-c2nc3cccc(O)c3c(=O)n2Cc2ccccc2)cc1COc1ccc(NC(C)=O)cc1`, 15.4% [3 µM] (inactive). For the compound `CS(=O)(=O)Nc1cc(-c2ccc3ncc(C#N)c(N[C@H](CO)c4ccccc4)c3c2)cnc1Cl`, the growth is 14.7% (inactive). For the compound `C=CC(=O)N1CC=C(c2cc3c(N[C@H](C)c4ccccc4)ncnc3[nH]2)CC1`, the growth was 97.8% (inactive). With `Cc1ccc(-c2nnc(SCc3ccc(O)c4ncccc34)n2-c2ccccc2)cc1` the figure was 8.15% (active); with `Cc1cccc(/C=C/C(=O)Nc2ncc(Cc3cccc(C)c3)s2)c1`, 22% (inactive); with `COc1ccc(/C=C/C(=O)c2cc(S(N)(=O)=O)c(OC)cc2OC)cc1`, 71.1% (inactive).

Consider `C=C(C=O)[C@@H]1CC[C@]2(C)[C@H](C(=O)C=C3[C@H]4C[C@](C)(C(=O)OC)CC[C@]4(C)CC[C@]32C)[C@@]1(C)CCC#N`, for which the growth was 0.0515% (active). For `Cn1cc(-c2nc(N)nnc2-c2c[nH]c3ccccc23)c2cc(Br)ccc21`, the growth is 8.98% (active). The same measure for `Nc1nc(N)c2c(n1)NC(c1ccc(C(F)(F)F)cc1)CC(c1ccc(Nc3nc(NCCO)nc(N4CCOCC4)n3)cc1)=N2` (stereo not given): 23.8% (inactive). With `COc1ccccc1C(=O)Nc1cccc2c1C(=O)C(=O)C=C2` the figure was 36.8% (inactive). Turning to `CCOC(=O)c1c(Nc2ccccc2)nn2c(-c3ccc(OC)cc3)ccnc12`, the growth was 82.5% (inactive).

Regarding `NS(=O)(=O)c1ccc(Nc2nc(SCc3ccccc3)nc3ccccc23)cc1`, the growth is 43.9% (inactive).

`COc1cc2oc(-c3cccc(NC(=O)c4cc(N)ccc4Cl)c3)cc(=O)c2c(OC)c1OC`: the growth is 72.8% (inactive). With `COc1ccc([C@@H]2[C@@H](O)C(=O)N2c2cc(OC)c(OC)c(OC)c2)cc1F` the figure was 15.8% (inactive); with `CCCCCc1ccc(S(=O)(=O)Nc2cccc(-c3csc(NC(=O)CNCCN(C)C)n3)c2)cc1`, 61.8% (inactive); with `ClC(Cl)c1nc(-c2ccco2)n2nc(-c3ccccc3)cc2n1`, 66.6% (inactive). As to `CC[C@@H](CO)Nc1ccc2ncc(C#Cc3cncc(C(=O)Nc4ccc(CN5CCN(C)CC5)c(C(F)(F)F)c4)c3)n2n1`, the growth is 3.44% (active).

As to `c1ccc(C(c2nc3ncncc3[nH]2)N2CSc3nc4ccccc4n3C2)cc1` (stereo not given), the growth was 104% (inactive).

`CN1CCN(Cc2ccc(NC(=O)c3cncc(C#Cc4cnc5ccc(OCC(C)(C)O)nn45)c3)cc2C(F)(F)F)CC1`: the growth is 5.42% (active). As to `NC(N)=Nc1ccc(Oc2cccc(NC(N)=Nc3ccc(I)cc3F)c2)cn1`, the growth was 42.8% (inactive). With `O=S(=O)(NC1c2ccccc2C[C@H]1O)c1ccc(Cl)cc1Cl` (stereo not given in full), the growth is 105% (inactive). The same measure for `N#Cc1cccc(/C(N)=N/C(N)=N/c2nc3ccccc3s2)c1`: 27.7% (inactive); for `C#C[C@]1(O)CC[C@H]2[C@@H]3CC=C4c5sc(-c6ccc(C)cc6)nc5CC[C@]4(C)[C@H]3CC[C@@]21C`: -2.14% (active); for `CCCCCc1ccc(S(=O)(=O)Nc2cc(-c3csc(NC(=O)CN4CCN(C)CC4)n3)ccc2N2CCN(C)CC2)cc1`: -18.4% (active). For `CC1(C)CC[C@]2(C(=O)O)CC[C@]3(C)C(=CC[C@@H]4[C@@]5(C)CC/C(=N\OCCC#N)C(C)(C)[C@@H]5CC[C@]43C)[C@@H]2C1`, the growth is 101% (inactive). With `COc1ccc2[nH]cc(-c3csc4nc(-c5ccccc5)cn34)c2c1` the figure was 19.7% (inactive); with `COc1ccc(N2CCN(C3=C(Cl)C(=O)C(C)=C(C)C3=O)CC2)cc1`, 53.7% (inactive). With `Cc1ccc(NC(=O)N[C@@H](Cc2cc(F)cc(F)c2)C(=O)NC2C(=O)N3C[C@H](O)C[C@H]3C(=O)N3CCCC[C@H]3C(=O)N[C@@H](CO)C(=O)N3C[C@H](C)C[C@H]3C(=O)O[C@H]2C)c(F)c1` (stereo not given in full) the figure was 54.5% (inactive). On to `Oc1[nH]c2ccccc2c1Nn1c(N=N/C=c2/ccc3c(c2)C=NN=3)n[nH]c1=S`, for which the growth was 103% (inactive). The same measure for `CN(C)CCNC(=O)c1ccc(-c2nc3ccc4[nH]ncc4c3c3c2COCC3)cc1`: -9.13% (active). The same measure for `CC(=O)Nc1cccc(Nc2nc(N[C@@H](C)c3ccccc3)c3ccccc3n2)c1`: -17% (active); for `C#Cc1ccc(C(=O)NCc2ccc(/C=C/C(=O)c3nccn3C)cc2)cc1`: 1.15% (active); for `COC(=O)C[Se]C(=O)Cc1c(C)n(C(=O)c2ccc(Cl)cc2)c2ccc(OC)cc12`: 67.1% (inactive). As to `CCCCCc1ccc(S(=O)(=O)Nc2cc(-c3csc(NC(=O)CN4CCN(C)CC4)n3)ccc2OC)cc1`, the growth is -5.31% (active). Turning to `C=CCOc1cccc(/C=C2\SC(=S)N(C3CC(=O)N(c4ccc(Br)cc4)C3=O)C2=O)c1` (stereo not given), the growth was 105% (inactive).

For the origin of these results see PubChem BioAssay (NCI).
